In PubChem BioAssay AID1159580 (chemical genetic matrix, 2015):
The whole screen tested about 5,500 compounds, of which about 2,000 (36%) were called active. Inconclusive results (about 18%) are left out. This is one part of the list. A number with no mark means an inactive call. Cut-off read from the data, not from the text of the source: active = normalized growth mostly below about 0.91 (no sharp cut-off); inconclusive = no clear call, values can overlap the other calls; inactive = mostly above about 0.92.

Test: chemical genetic growth profiling, strain panel (AID 1159580);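 note: tested at 20 µM; growth read once vehicle control cultures reached saturation at 30 °C; 1 = growth at the plate median or of vehicle wells; lower values mean less growth of the strain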
Settings: S. cerevisiae deletion strains, growth OD

## CC(C)NC[C@@H](O)c1ccc(O)c(O)c1
Locus YAL013W, strain DEP1, hits give low values
  normalized growth: 0.974
Locus YAL040C, strain CLN3, hits give low values
  normalized growth: 1.03
Locus YCL061C, strain MRC1 (second series), hits give low values
  normalized growth: 0.996
Locus YDR150W, strain NUM1, hits give low values
  normalized growth: 1
Locus YDR363W, strain ESC2, hits give low values
  normalized growth: 1
Locus YER002W, strain NOP16, hits give low values
  normalized growth: 0.984
Locus YGR078C, strain PAC10, hits give low values
  normalized growth: 0.99
Locus YJR075W, strain HOC1, hits give low values
  normalized growth: 1.12 [resistant] (active)
Locus YMR307W, strain GAS1, hits give low values
  normalized growth: 1.1 [resistant] (active)
Locus YNL175C, strain NOP13, hits give low values
  normalized growth: 0.984
Locus YNL197C, strain WHI3, hits give low values
  normalized growth: 0.985
Locus YNL224C, strain SQS1, hits give low values
  normalized growth: 0.997
Locus YNL322C, strain KRE1, hits give low values
  normalized growth: 1.01
Locus YOR083W, strain WHI5 (second series), hits give low values
  normalized growth: 1.04
Locus YPL241C, strain CIN2, hits give low values
  normalized growth: 0.998
